Bioassay records from PubChem BioAssay.
Shn3 3UTR inh: reduces Shn3 3'UTR luciferase signal in osteoblasts. inhibition, % at 12.5 µM. AID 588674. Clone20 osteoblast Shn3 3'UTR firefly luciferase, 24 h. 360,000 compounds, 0.52% hits;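 active = mean inhibition of at least 75% with every replicate also reaching 75%; inconclusive = mean inhibition at least 75% but some replicate below; inactive = mean inhibition below 75%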
PAX8 reporter: lowers PAX8-driven luciferase in RMG-I cells. inhibition, % at 12.6 µM. AID 652154. 360,000 compounds, 1.2% hits. RMG-I TPO-luciferase reporter, SteadyGlo, 24 h;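 active = mean replicate inhibition at least 60% with every replicate also reaching 60%; inconclusive = only one of the two criteria is met; inactive = mean below 60% and not all replicates reaching 60%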;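 also: luciferase light reporting Pax8 driven TPO promoter activity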
TRPM1 prom inh: reduces MITF-dependent TRPM1 promoter luciferase signal; SK-MEL-5 TRPM1 promoter luciferase, 24 h; inhibition, % at 12.5 µM; 330,000 compounds, 0.83% hits; AID 488899;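 active = mean inhibition across replicates of 60% or more, whatever share of single replicates reaches that level; inconclusive = some that reach 60%, reason not given; inactive = mean inhibition across replicates below 60%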
LMP1 NFkB inh: reduces LMP1-driven NF-kappaB luciferase signal; 350,000 compounds, 0.69% hits; AID 504558; LMP1-induced NF-kappaB luciferase reporter cells, luminescence; inhibition, % at 12.5 µM; in the data active = inhibition above about 41%; inconclusive = no clear call, values can overlap the other calls
aSyn 5UTR inh: 5' untranslated region of α-synuclein, MLPCN primary screen | 300,000 compounds, 0.82% hits | inhibition, % (tested at 7.5 µM) | alpha-synuclein 5'UTR reporter, inhibitor activity; in the data active = inhibition above about 60%; inconclusive = no clear call, values can overlap the other calls;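 also: H4 neuroglioblastoma cells stably carrying SNCA 5'UTR luciferase fusion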
Hits are given with their value; - = inactive; ? = inconclusive; . = no result given; ! = not active in a repeat. Shown are actives, neighbours in structure and some others; about 2.1% of the full set was active somewhere.

SMILES	Shn3 3UTR inh	PAX8 reporter	TRPM1 prom inh	LMP1 NFkB inh	aSyn 5UTR inh
COc1ccc(NC(=O)CCN2CCC(C)CC2)cc1	-	-	-	-	-
Nc1nc(Cl)cc(N2CCC(c3cc(-c4ccc(Cl)cc4)n[nH]3)CC2)n1	81	.	65	-	-
COc1ccccc1-n1c(-c2ccccc2)c[n+]2c1CCc1ccccc1-2	90!	88	67!	-	-
COC(=O)COc1ccc(/C=N/NC(=O)c2ccc(N(Cc3ccccc3)S(C)(=O)=O)cc2)cc1	-	62	-	-	-
O=C(NCc1ccccc1)c1cccc(COc2ccc3c(c2)CCC3)c1	-	-	-	58	-
COc1ccc2c(c1)C(NC(=O)C(F)(F)F)CC2=O (configuration not stated)	-	-	-	-	-
NC(=O)c1ncn([C@@H]2O[C@H](CNCc3ccccc3C#Cc3ccccc3)[C@@H](O)[C@H]2O)n1	-	-	-	-	.
Cc1ccc(S(=O)(=O)N(C)C[C@H]2Oc3c(NC(=O)Nc4cccc5ccccc45)cccc3C(=O)N([C@H](C)CO)C[C@H]2C)cc1	.	-	.	.	.
CC(=O)c1ccc(-c2nc3c4ccccc4ccn3c2C(C)=O)o1	-	.	-	77	-
CS(=O)(=O)Nc1ccc2c(c1)[C@@H]1C[C@H](CC(=O)NCc3ccc(Oc4ccccc4)cc3)O[C@@H](CO)[C@@H]1O2	.	85.0	.	.	.
Cc1csc(C(C#N)C(=O)c2cc3ccccc3o2)n1 (configuration not stated)	-	.	-	-	-
CC(C)(C)OC(=O)NCCCCCNC(=O)c1nc[nH]c1C(=O)NCCCCCNC(=O)OC(C)(C)C	-	-	-	-	.
O=C(Nc1nc2ccccc2[nH]1)c1ccc([N+](=O)[O-])cc1	-	-	-	-	-
NC(Cc1ccc(Cl)cc1)c1csc(NC(=O)NCCc2ccccc2)n1 (configuration not stated)	-	-	.	.	.
COc1ccc(-c2ccc3c(c2)S(=O)(=O)c2cccc(C(=O)NC4CCCC4)c2C3=O)cc1OC	-	-	-	-	.
S=C(NCc1ccccn1)Nc1cccc(Cl)c1	-	.	-	-	-
CN(c1ccccc1)S(=O)(=O)c1ccc(C(=O)Nc2ccncc2)cc1	-	-	-	-	-
N#CC1=C(N)Oc2cc(N)ccc2C1c1cccc(F)c1 (configuration not stated)	-	-	-	-	-
CCS(=O)(=O)N1[C@H](CO)[C@@H](c2ccccc2)C12CN(C(=O)C1CCCCC1)C2	.	-	.	.	.
CN1c2ccc(-c3ccc(C#N)cc3)cc2[C@@H]2[C@@H](CCN2C(=O)NC2CCCCC2)[C@@H]1CO	.	88	.	.	.
N#CC1=C(N)Oc2c(ccc3ccccc23)C1c1cccs1 (configuration not stated)	.	.	.	.	110.2
CN(C)/C=C/C(=O)c1ccc2noc(-c3ccccc3)c2c1	-	-	-	60.4	-
CCc1c(C)c(C#N)c2nc3ccccc3n2c1NC	-	-	-	-	-
COC(=O)Cn1ncc2c(C)n(Cc3ccccc3)c(C)c2c1=O	-	-	-	68	-
CCOC(=O)COc1cccc2c(=O)n(CC(=O)NCc3ccccc3)ccc12	-	-	-	-	?
SMILES	Shn3 3UTR inh	PAX8 reporter	TRPM1 prom inh	LMP1 NFkB inh	aSyn 5UTR inh
CCCCCC(=O)NC(=S)Nc1ccc(Br)cc1C	-	-	-	44	-
CCN(CC)CCNC(=O)c1cc2c(-c3ccc(Cl)cc3)nn(C)c2s1	-	-	62	-	-
C[C@@H]1CCCCO[C@@H](CN(C)S(=O)(=O)c2ccc(F)cc2)[C@H](C)CN([C@@H](C)CO)C(=O)c2cc(NC(=O)Nc3ccc(C(F)(F)F)cc3)ccc2O1	.	-	.	.	.
COc1ccccc1-c1noc(-c2ccccc2)n1	-	.	-	47	-
O=C(Nc1nc(-c2ccccn2)cs1)C1COc2ccccc2O1 (configuration not stated)	90	-	-	-	.
O=C(CSc1nc2ccccc2s1)NCCOc1ccccc1	-	92.8	-	-	-
Cc1cc(Br)c2c(c1)/C(=C/C(=O)c1cccs1)C(=O)N2	97	-	-	-	-
COc1ccc(NC(=O)C2CCCN(S(=O)(=O)c3cccnc3)C2)cc1 (configuration not stated)	-	.	-	-	-
CO[C@@H]1CN(C)C(=O)c2ccc(NC(=O)c3ccc(-c4ccccc4)cc3)cc2OC[C@@H](C)NC[C@H]1C	.	68	.	.	.
C[C@@H]1CN([C@H](C)CO)C(=O)c2cccc(NC(=O)Nc3cccc4ccccc34)c2O[C@H]1CN(C)C(=O)Nc1ccc(C(F)(F)F)cc1	.	81	.	.	.
COc1ccc(-c2cnnn2-c2ccc(N)cc2)cc1OC	-	.	-	-	-
COc1ccc(-n2c(-c3ccc(Br)cc3)c[n+]3c2CCc2ccccc2-3)cc1	?	79	98	-	-
CCCN1C[C@H](C)[C@H](OC)CN(C)C(=O)c2ccc(NC(=O)c3cccc(F)c3)cc2OC[C@H]1C	.	-	.	.	.
CN(C)c1cccc(C(=O)Nc2nc3ccccc3[nH]2)c1	-	-	-	44.3	-
C[C@@H]1CCCCO[C@@H](CN(C)S(=O)(=O)c2ccc(F)cc2)[C@H](C)CN([C@H](C)CO)C(=O)c2cc(NC(=O)Nc3ccc(C(F)(F)F)cc3)ccc2O1	.	72.8	.	.	.
COc1cccc(-c2nc(-c3ccccn3)no2)c1	.	70.1	.	.	104.1
COC(=O)c1ccc(C2c3c(oc4ccccc4c3=O)C(=O)N2CCCN2CCOCC2)cc1 (configuration not stated)	-	-	-	-	-
O=C(c1ccc(Br)o1)N1CCC(Cc2ccccc2)CC1	-	-	-	-	-
CCn1ncc(C2=NOC(C(=O)N3CCC(C(N)=O)CC3)C2)c1C (configuration not stated)	-	.	-	-	-
COc1ccc2c(c1)c(C(C)=O)c(C)n2-c1ccc(C(C)=O)cc1	-	-	-	-	-
COc1ccc(C(=O)Nc2nc3ccccc3s2)cc1	-	-	-	-	67.1
COc1ccccc1C(=O)N/C(=C\c1ccccc1)C(=O)NC(C)C(=O)O (configuration not stated)	-	-	-	-	-
CN1OC[C@@H]2CN3C(=O)N(c4ccccc4)c4ccccc4[C@@H]3C[C@@H]21	-	-	.	.	.
Cc1csc(NC(=O)C2COc3ccccc3O2)n1 (configuration not stated)	-	.	-	-	62
S=C(NCCc1ccncc1)Nc1cccc2ccccc12	-	-	-	-	-
SMILES	Shn3 3UTR inh	PAX8 reporter	TRPM1 prom inh	LMP1 NFkB inh	aSyn 5UTR inh
CCCCN(C=O)c1c(CC)nc2ccc(C(=O)Nc3cc(-c4ccccc4)ccc3OC)cn12	-	75	.	.	.
COc1cc(CNC2CCCC2)cc(Cl)c1OCc1ccccc1Cl	-	.	82	-	-
Cc1cc(C)c(OCC(=O)N/N=C/c2ccc3c(c2)OCO3)c(C)c1	-	.	-	-	-
CCOc1ccccc1C1C2=C(COC2=O)Nc2cc3c(cc21)OCO3 (configuration not stated)	-	88	-	-	117
O=C1N(Cc2cccnc2)C[C@@H]2C[C@@H](c3cccc(C(F)(F)F)c3)N3CCC[C@@]123	-	-	-	-	-
C#Cc1ccc(NC(=O)C2(C)CCN2C(=O)C2(c3ccccc3)CC2)cc1 (configuration not stated)	-	-	.	.	.
CC(C)(C)OC(=O)NCCCCCNC(=O)c1ncn(Cc2ccccc2)c1C(=O)NCCCCCNC(=O)OC(C)(C)C	-	75	-	-	.
